Bioassay records (PubChem BioAssay)
Luc counter: blocks Kinase-Glo luciferase, a counter-screen artifact. Q27757. Kinase-Glo luciferase, ATP luminescence, 8 min. Potency, µM (highest dose often 38.3 µM), for inactives: at the top dose activity change, negative = inhibition, usual class: inhibitors. hit rate 0.28% among 200,000. AID 1379; note: % is set by controls: 0 for no effect and ±100 for the full control effect; nearly all actives have a fitted effect of over 60% in size
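Inhibition of Kinase-Glo luciferase light generation was assessed at 10 uM ATP in pH 7.2 imidazole buffer, with luminescence measured after eight minutes at ambient temperature.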
NPC1 promoter act: NPC1 promoter activation; Huh7 NPC1 promoter luciferase reporter, 24 h; Potency, µM (titrated, usually from 9.22 µM), inactives show at the top dose activation, hits mostly activators; hit rate 2.4% among 320,000; note: % of control where 0% means no effect; nearly all actives have a fitted effect of over 60% in size
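Readout is luciferase luminescence, reflecting NPC1 promoter activation in stably transfected Huh7 cells after 24 h compound exposure at 37 °C in reduced-serum medium with 10% FBS.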
FLuc modulator: inhibits or activates purified firefly luciferase, miR-21 counter-screen. P08659. purified FLuc, Km substrates, luminescence inhibition. Potency, µM (top dose mostly 57.5 µM), for the others: at the top dose activity change, negative = inhibition, actives largely listed as inhibitors. hit rate 6.9% among 360,000;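 note: plate controls were vehicle for no effect and reference inhibitor for full effect; nearly all actives have a fitted effect of over 55% in size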
Target sequence (P08659 whole entry, looked up): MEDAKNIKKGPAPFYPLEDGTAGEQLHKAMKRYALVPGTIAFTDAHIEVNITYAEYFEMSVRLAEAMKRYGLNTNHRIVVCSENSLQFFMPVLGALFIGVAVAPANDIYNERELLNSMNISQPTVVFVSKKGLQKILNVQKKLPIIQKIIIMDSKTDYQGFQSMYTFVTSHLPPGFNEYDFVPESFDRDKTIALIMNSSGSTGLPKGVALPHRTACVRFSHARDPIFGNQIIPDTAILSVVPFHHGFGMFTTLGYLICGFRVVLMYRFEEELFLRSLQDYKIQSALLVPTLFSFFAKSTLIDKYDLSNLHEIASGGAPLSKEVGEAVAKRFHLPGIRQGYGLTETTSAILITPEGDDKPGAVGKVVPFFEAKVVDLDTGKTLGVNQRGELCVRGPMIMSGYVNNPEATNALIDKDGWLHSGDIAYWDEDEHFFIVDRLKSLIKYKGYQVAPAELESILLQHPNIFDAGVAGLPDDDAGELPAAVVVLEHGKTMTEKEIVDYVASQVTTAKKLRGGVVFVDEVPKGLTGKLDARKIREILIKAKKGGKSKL
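Purified P. pyralis luciferase, 10 nM final, with Km-level 10 uM D-luciferin and 10 uM ATP in 50 mM Tris acetate pH 7.5, 10 mM Mg acetate, 0.01% Tween-20, 0.05% BSA; 6-point qHTS titration about 60 µM downward; luminescence read.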
ELG1 genotoxic: induces genotoxicity in HEK293T cells with luciferase-tagged ELG1; HEK293T ELG1-luciferase reporter, luminescence, 16 h; Potency, µM (series often up to 46 µM), without a hit: at the highest dose activity change, positive = activation, actives largely listed as activators; AID 504466; hit rate 1.3% among 330,000; note: % of control where 0% means no effect; nearly all actives have a fitted effect of over 60% in size
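Luminescence read-out: rising ELG1-luciferase signal, reflecting elevated ELG1 protein under genetic stress, flags genotoxic compounds. Cells were treated for 16 hr at 37 °C before ONE-Glo detection.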
SMN2 splice up: SMN2 splice variant enhancement | HEK293 SMN2-luciferase splicing reporter, luminescence, 30-36 h | Potency, µM (titrated, usually from 46.1 µM), inactives show top-dose activity change, positive = activation, most hits filed as activators | hit rate 2.8% among 210,000 | AID 1458; note: % of control where 0% means no effect; nearly all actives have a fitted effect of over 55% in size
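HEK293 cells carry an SMN2 […]–luciferase reporter in which exon 7 inclusion puts luciferase in frame. Cells were plated 10-12 h before compound addition, then incubated 30-36 h at 37C. ONE-Glo luminescence was read; sodium butyrate at 4.5 mM final served as control.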
Rab9 prom act: activators of Rab9 promoter; AID 485297; hit rate 2.8% among 320,000; Huh7 Rab9 promoter-luciferase reporter, luminescence, 24 h; Potency, µM (titrated, usually from 9.22 µM), without a hit: at the top dose activation, negative = inhibition, most hits filed as activators; note: % of control where 0% means no effect; nearly all actives have a fitted effect of over 60% in size
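Luminescence from Amplite-detected luciferase (10 minutes, ambient) reports Rab9 promoter activation. Before that, stable Rab9-luciferase Huh7 cells (1500/well, reduced-serum OP-MEM I plus 10% FBS) were exposed to compound for 24 hours at 37C.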
The depositor's hits bear a star; ? = inconclusive; nt = not tested or not shown; [ ] = remark or other dose. Only some compounds are listed: those with a hit (about 7.3% of all), similar ones and a draw of the others. Calls come from the whole dose curve; as a rule, active = well fitted curve in the direction sought with a large enough effect; inconclusive = small, poorly fitted or top-dose-only effect, or another doubt; inactive = no such curve, though single readings can be large; an effect the other way counts as inactive or inconclusive. Potency is the fitted concentration of half-maximal effect.

SMILES | Luc counter | NPC1 promoter act | FLuc modulator | ELG1 genotoxic | SMN2 splice up | Rab9 prom act
Cc1ccc(NC(=O)c2scc3c2CCCC3)cc1 | -15% | 4µM* | 0.48µM* | 1.8µM* | 1.4µM* | 1.8µM*
Cc1nc2c(-c3ccc(F)cc3)cnn2c(N)c1-c1ccc(F)cc1 | nt | 0.45µM* | 0.85µM* | 1.2µM* | nt | 0.56µM*
CC(C)CCNC(=O)C(=O)Nc1c2c(nn1-c1ccccc1)CS(=O)(=O)C2 | nt | nt | 0% | nt | nt | nt
C/C(Cc1ccccc1)=N/NC(=O)CNC(=O)C(c1ccccc1)c1ccccc1 | nt | -5% | -1% | 0% | nt | -5%
O=[N+]([O-])c1ccc(Nc2nc3ccccc3s2)cc1 | 1%[7.66 µM] | nt | nt | nt | -7%[9.22 µM] | nt
Fc1ccc(-c2nnc(NC3=NCCCCC3)o2)cc1 | 11µM* | ? | 0.6µM* | ? | -21% | 0.089µM*
C=CCNC(=O)c1cc2c(=O)n3ccccc3nc2s1 | nt | 2.5µM* | 17µM* | ? | nt | 1.8µM*
Clc1nc(Nc2ccccc2)nc(Nc2ccccc2)n1 | -3% | 0% | 24µM* | 7% | -15% | 5%
N/C(=N\OC(=O)c1ccccc1[N+](=O)[O-])c1ccccn1 | -5% | 1.8µM* | 2.1µM* | ? | -5% | 1.6µM*
CCCCNc1c(-c2ccc(SC(C)CC)c(OC)c2)nc2ccc(C)cn12 (stereo not drawn) | nt | 0% | 8.5µM* | -6% | nt | -1%
CCOc1ccc(NC(=O)c2ccccc2OC)cc1 | -12% | ? | 12µM* | ? | ? | ?
CC(C)Oc1ccc(C(=O)NCC(=O)OCC(=O)N(C)Cc2cccs2)cc1 | -2% | -9% | 15µM* | -1% | 11% | 0%
COc1ccccc1C(=O)Nc1cccc(SC)c1 | 0% | -2% | 17µM* | ? | 21% | 16%
COc1ccc(C)cc1NC(=O)CSc1nnc(CC(=O)Nc2cccc(C(F)(F)F)c2)n1C | 21% | -2% | 3% | -10% | -7% | 0%
Cc1onc(-c2ccccc2)c1C(=O)Nc1sc2c(c1C#N)CCC(C)C2 (stereo not drawn) | 2% | 0% | ? | -6% | -14% | -3%
Cc1ccc(Cl)cc1Nc1nc(-c2sc(NC(=O)c3ccco3)nc2C)cs1 | 7% | -13% | 0% | -3% | -77% | -15%
C/C(=N\NS(=O)(=O)c1ccccc1)c1cccc(NC(=O)c2cccc(Cl)c2)c1 | 3% | 2% | 24µM* | -3% | -1% | -3%
Cc1ccc(-c2c[nH]c(=S)n2-c2ccccc2F)cc1 | 0% | -1% | -13% | -1% | -6% | -3%
CCN1CCN(c2ccc(NC(=O)c3cc4ccccc4cc3OC)cc2C)CC1 | nt | 29% | 8.5µM* | ? | nt | ?
CC1CCCN(C(=O)COC(=O)Cc2c(F)cccc2Cl)C1 (stereo not drawn) | nt | ? | 17µM* | ? | nt | ?
Cc1cc(C(=O)Cn2nnc3ccccc3c2=O)c(C)n1Cc1cccs1 | -2% | 0.35µM* | 0.6µM* | 2.6µM* | 0% | 0.45µM*
COc1ccc(C(=O)COC(=O)/C=C/c2ccccc2[N+](=O)[O-])cc1 | nt | nt | nt | 0% | nt | nt
CC(NC(=O)C(=O)NN=C1CCCCCCC1)c1ccccc1 (stereo not drawn) | -2% | -2% | 2% | 2% | -5% | 7%
OC(COc1ccc2cc(Br)ccc2c1)CN1CCCC1 (stereo not drawn) | -2% | 10% | 12µM* | ? | 6% | 14%
Cc1ccc(C(=O)N/C(=C\c2ccc(Br)cc2)c2nc(=S)[nH][nH]2)cc1 | -3% | -3% | ? | 3% | -7% | 2%
SMILES | Luc counter | NPC1 promoter act | FLuc modulator | ELG1 genotoxic | SMN2 splice up | Rab9 prom act
CCOc1cc(C(=O)NC(=S)Nc2nc(C)cc(C)n2)cc(OCC)c1OCC | nt | -12% | 3% | -2% | nt | -3%
CCC(C)(C)c1ccc(OCC(=O)Nc2ccncc2)cc1 | nt | 0% | 7.6µM* | -1% | nt | -3%
Cc1ccc(OCc2cc(C(=O)N3CCN(c4ccccc4)CC3)no2)cc1C | nt | 2.5µM* | 6µM* | 3.7µM* | nt | 2µM*
O=C(O)CSc1nnnn1C1CCCCC1 | 0% | 3% | 0% | 0% | nt | -12%
COc1cc(C(=O)N/N=c2/sc3ccccc3n2C)cc(OC)c1OC | 0% | 5% | 0% | 3% | -67%[1.84 µM] | 5%
COc1cc(/C=C/c2nc3ccccc3s2)cc(OC)c1O | -4% | 7% | 19µM* | 18µM* | 24% | ?
CCOC(=O)C1(Cc2cccc(OC)c2)CCCN(S(=O)(=O)N(C)C)C1 (stereo not drawn) | nt | -4% | 11% | -7% | nt | 1%
O=C(COc1cccc([N+](=O)[O-])c1)N/N=C/c1ccco1 | -4% | -14% | 5% | -2% | 2% | -9%
Cc1ccc(-c2nn3c(C)nnc3c3ccccc23)cc1S(=O)(=O)NC(C)(C)CO | -2% | -7% | 5% | 21µM* | ? | -11%
O=C(Nc1ccc2c(c1)OCO2)N1CCN(c2ccc(F)cc2)CC1 | 0% | ? | 24µM* | 13% | 22% | ?
Cc1nc2c(C)cccc2cc1C(=O)N/N=C/c1ccc(N(C)C)cc1 | -5% | 0% | ? | 0% | ? | 2%
O=C(COc1cccc2cccnc12)Nc1cccc(S(=O)(=O)N2CCCC2)c1 | nt | -1% | -14% | -2% | nt | -7%
CC(C)=C(NC(=O)c1ccccc1)C(=O)N/N=C/c1ccc(O)cc1 | -6% | -1% | 17µM* | 10% | 19% | 1%
Cc1cc2nc(-c3ccc[nH]c3=O)[nH]c2cc1C | nt | ? | 0.34µM* | ? | nt | 0.5µM*
O=C(N/N=C/c1c(Cl)[nH]c2ccccc12)c1ccc2c(c1)OCCO2 | nt | ? | 1.5µM* | ? | nt | ?
COc1cccc(CN(C)C(=O)C2CSC3(C)CCC(=O)N23)c1OC (stereo not drawn) | nt | -1% | 0% | 2% | nt | -1%
Clc1ccc(Cn2ncc3c(N4CCCC4)ncnc32)cc1 | -1% | 3% | -50% | -2% | -3% | -1%
COc1ccccc1/C=C/C(=O)N1CCC(c2ccccc2)C1 (stereo not drawn) | -2% | ? | 9.5µM* | ? | 13µM* | ?
CC(=O)Nc1ccc(N2CCCCC2)cc1 | 0% | 13% | -14% | 7% | -10% | 10%
COc1cc(C(=O)NCCC(=O)NCCc2ccc(Cl)cc2)cc(OC)c1OC | -1% | 0% | 0% | -1% | -7% | 0%
CCCCN1C(=O)/C(=C/C=C2\SCCN2C)SC1=S | -2% | ? | 13µM* | 25% | 16µM* | 3.2µM*
O=C(Nc1ccccn1)c1ccc(C(=O)Nc2ccccn2)cc1 | nt | ? | ? | 13% | nt | ?
